Screening data as filed in PubChem.
Only some compounds are listed: those with a hit (about 8% of all), similar ones and a draw of the others.
Marburg entry inh: Marburg virus entry inhibition; Marburg virus pseudotyped entry inhibition, cell reporter; Potency, µM (series often up to 37.8 µM), for the others: at the highest dose activity change, negative = inhibition, hits mostly inhibitors; 300,000 tested, 1.8% active; AID 540276; calls by dose curve; tested in HEK293 cells; further: potency means the concentration at half of the fitted maximal effect; on the % scale 0 is the no-effect control and ±100 the full control effect
Lassa entry inh: blocks Lassa virus binding to or entry into cells. Lassa virus pseudotype entry inhibition, cell reporter. Potency, µM (top dose mostly 37.9 µM), inactives show top-dose activity change, negative = inhibition, usual class: inhibitors. 300,000 tested, 1.2% active; calls by dose curve; tested in HEK293 cells; further: potency means the concentration at half of the fitted maximal effect; on the % scale 0 is the no-effect control and ±100 the full control effect; nearly all actives have a fitted effect of over 50% in size
HCV inh: inhibitors of hepatitis C virus infection. Huh7.5.1 HCVcc-Cre infection, luciferase reporter, 44 h. Potency, µM (top dose mostly 41.8 µM), inactives show at the highest dose activity change, negative = inhibition, hits mostly inhibitors. 340,000 tested, 3.4% active; active means well fitted inhibition curve with a large enough effect; inconclusive means small, poorly fitted or top-dose-only effect, or another doubt; inactive means no such curve, though single readings can be large or run the other way; further: potency means the concentration at half of the fitted maximal effect; on the % scale 0 is the no-effect control and ±100 the full control effect
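Cells (1,000/well) were plated 4 h before compound, then infected with HCVcc-Cre virus (~0.5 moi). After 44 h further culture, infection was read as luciferase luminescence following a 15 min substrate incubation at room temperature.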
HCMV antiviral: blocks human cytomegalovirus replication; HFF cells, HCMV-luciferase reporter, 72 h; stronger effect = lower value; activity change, negative = inhibition, % at 57.5 µM; 410,000 tested, 4.5% active; in the data active means activity change below about -60%; inconclusive means no clear call, values can overlap the other calls; inactive means above about -39%; further: on the % scale 0 is the no-effect control and ±100 the full control effect
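After 16 h attachment at 37C, HFF cells received test compound and HCMV-luciferase (1 PFU/cell); reporter luminescence read 72 h later, data normalized against buffer-only and known inhibitor Salinomycin.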
FMDV antiviral: antivirals against foot and mouth disease virus; FMDV antiviral cell-based qHTS; Potency, µM (titrated, usually from 57.9 µM), inactives show top-dose activity change, negative = inhibition, actives largely listed as inhibitors; 410,000 tested, 1.2% active; AID 1159524; calls by dose curve; tested in HEK293T cells; further: read-out not given here; potency means the concentration at half of the fitted maximal effect; on the % scale 0 is the no-effect control and ±100 the full control effect; nearly all actives have a fitted effect of over 45% in size
SARS PLpro yeast: SARS-CoV PLP inhibition in yeast; S. cerevisiae expressing SARS-CoV PLpro, growth rescue; Potency, µM (highest dose often 32.9 µM), for the others: top-dose activity, positive = growth rescue, actives largely listed as activators; 330,000 tested, 0.19% active; calls by dose curve; further: potency means the concentration at half of the fitted maximal effect; 0% is about no effect; nearly all actives have a fitted effect of over 55% in size
* marks the source's active call; other numbers are inactive results; ? = inconclusive; nt = not tested or not shown; ! = not active in a repeat; [ ] = another dose, or the depositor's remark.

SMILES | Marburg entry inh | Lassa entry inh | HCV inh | HCMV antiviral | FMDV antiviral | SARS PLpro yeast
COc1ccc(-n2c(C)cc(/C=C3\C(=O)NN(c4ccccc4)C3=O)c2C)cc1 | 17% | 8% | -3% | 60 | 47% | 2%
COc1cc2ccccc2cc1C(=O)N1CCc2ccccc21 | ? | -23% | 8.9µM* | -19 | 18% | -1%
Cc1ccccc1-c1nc2cc(N)ccc2o1 | ? | ? | ? | 140 | -9% | -5%
Cc1ccc(C(=O)N/N=C(/CC(=O)c2cccs2)C(F)(F)F)cc1 | ? | ? | -24% | -86* | -10% | -20%
CC(C)c1ccc(NC2CCCN(C(=O)c3ccc(N4CCOCC4)cc3)C2)cc1 (stereo not drawn) | -26% | -26% | ? | -31 | 28µM* | -1%
CC(C)Oc1ccc(C(=O)Nc2cc(S(=O)(=O)N3CCOCC3)ccc2N2CCOCC2)cc1 | ? | 13µM* | ? | 17 | 13% | -2%
Cc1cccn2c(=O)c3cc(C(=O)NCc4ccccc4)c(=N)n(CCOCCO)c3nc12 | 4%[46.1 µM] | 3%[46.1 µM] | nt | ? | 47% | nt
Cc1ccnc(NC(=O)c2ccccc2NC(=O)c2ccccc2)c1 | -12% | 0% | ? | -4 | 15% | -4%
COc1ccccc1CNS(=O)(=O)c1ccc(-c2cc(C)no2)cc1 | nt | nt | ? | -60* | ? | -6%
COc1ccccc1Oc1ccc(-c2cnc3ccccc3n2)cc1[N+](=O)[O-] | ? | ? | ? | -87* | 1% | -1%
O=C(CCl)Nc1cc(S(=O)(=O)N2CCCCCC2)ccc1Cl | ? | ? | 35µM* | -64* | ? | 8%
CCOC(=O)c1c(NC(=O)c2cccs2)sc(C(=O)N2CCOCC2)c1C | 10%[46.1 µM] | 3% | -19% | -22 | 14% | nt
COc1ccc2nc(SCC(=O)NCc3ccc4c(c3)OCO4)[nH]c2c1 | -12% | 2% | 6% | ? | -16% | 11%
COc1ccc(Nc2cc(C(=O)NCCCN(C)C3CCCCC3)c3ccccc3n2)cc1 | 10µM* | ? | nt | -107* | 0% | nt
CCN(C)c1cc2c(c3c1ccn3C)C1CCC2C1 (stereo not drawn) | nt | 13%[46.1 µM] | nt | -1 | -12% | nt
COCCNC(=O)Nc1ccc2c(c1)N(C)C(=O)c1ccccc1S2 | -15%[46.1 µM] | -18% | 3% | -30 | -10% | 0%
Cc1cc(/C=C2/C(=O)NN(c3ccccc3)C2=O)c(C)n1-c1ccc(O)cc1 | 7.1µM* | ? | ? | -86* | 18µM* | -24%
CCn1nnc2cc(C(=O)Nc3cccc(C)c3C)ccc21 | nt | -16%[46.1 µM] | nt | -7 | 15% | nt
Cc1ccc(S(=O)(=O)C2(C(=O)Nc3ccc(Cl)c(C(F)(F)F)c3)CC2)cc1 | -27%[46.1 µM] | 8%[46.1 µM] | nt | -11 | -2% | nt
O=C(Nc1ccccc1)N1CCc2scc[n+]2-c2ccccc21 | 4% | 1% | ? | -67* | -8% | -6%
CCN(c1ccccc1)S(=O)(=O)c1cc(C(=O)Nc2ccc(Br)cc2)ccc1F | ? | 12µM* | 2.8µM*! | -89* | 18µM* | 3%
Cc1ccc(-c2nc(SCC(=O)Nc3cc(S(=O)(=O)N4CCCCC4)ccc3Cl)n[nH]2)cc1 | 16µM* | ? | ? | 6 | -25% | 8%
COc1ccc2cc(C(=O)/C=C/c3cc(OC)c(OC)c(OC)c3)ccc2c1 | ? | -30%[46.1 µM] | ? | -15 | -10% | 10%
Cc1[nH]c2ccccc2c1/C=C(\C#N)C(=O)NCc1ccccc1 | 12% | ? | ? | 8 | -1% | -4%
COc1cc(CNC(C)(C)CO)cc(Br)c1OCc1ccc(Cl)cc1Cl | 13µM* | ? | 10µM* | -99* | ? | -35%
SMILES | Marburg entry inh | Lassa entry inh | HCV inh | HCMV antiviral | FMDV antiviral | SARS PLpro yeast
CCOc1ccc(C(=O)Nc2cccc(C)n2)cc1 | 8.9µM* | ? | -5% | -36 | -18% | -8%
Cc1cccc(NC(=O)Cn2cc(C(=O)c3ccco3)c3ccccc32)c1C | ? | -25%[46.1 µM] | nt | -88* | 0% | nt
CCN1CCN(CCNC(=O)c2ccc(/C=C3/Sc4ccccc4N(Cc4ccccc4C)C3=O)cc2)CC1 | nt | nt | 6.3µM* | -63* | 1% | -2%
CCc1ccc(NC(=O)Cn2c(=O)n(CCCC(=O)NCCc3ccc(OC)c(OC)c3)c(=O)c3ccccc32)cc1 | -17%[46.1 µM] | 22%[46.1 µM] | nt | 7 | -24% | nt
CCOC(=O)C(CC)Sc1ncnc2sc3c(c12)CCCC3 (stereo not drawn) | -6%[46.1 µM] | -2%[46.1 µM] | nt | -5 | -11% | nt
Cc1cc(C)cc(NC(c2cccc(Cl)c2)c2nnc(-c3ccccc3)o2)c1 (stereo not drawn) | ? | -30%[46.1 µM] | nt | -5 | 13% | nt
O=C(CSc1nnnn1C1CC1)Nc1cccc(S(=O)(=O)N2CCCC2)c1 | ? | -4% | -22% | -75* | -1% | -1%
Cc1cc(C)n(-c2ccc(C(=O)N3CCN(S(=O)(=O)c4cccc(Br)c4)CC3)cc2)n1 | nt | nt | 7.9µM* | -64* | ? | nt
Cc1nn(-c2ccccc2)c2c1N(CCCC(=O)NCc1ccc(OC(C)C)cc1)C(=O)CS2 | nt | ? | nt | ? | 0% | nt
Cc1ccc(NC(=O)Cn2cc(C(=O)c3ccco3)c3ccccc32)c(C)c1 | nt | ? | nt | -73* | -25% | nt
CCOc1cc(Cn2c(-c3ccc(O)c(OCC)c3)nc3ccccc32)ccc1O | nt | -1%[46.1 µM] | nt | -8 | -21% | nt
Cc1c(C(=O)N2CC3CCC2C3)sc2ncnc(NCCc3ccccn3)c12 (stereo not drawn) | nt | nt | nt | nt | -9% | nt
Cc1ccc(C(=O)Nc2ccccc2)cc1S(=O)(=O)Nc1ccc(Br)cc1 | nt | ? | nt | -23 | 28% | nt
CCOc1ccccc1C(=O)N[C@H](C(=O)OCc1cc(=O)oc2cc(C)ccc12)C(C)C | ? | -10% | 10µM* | -23 | 10% | -13%
CCOc1ccc(/C=N/NC(=O)Cc2ccccc2)cc1CN1CC2CC(C1)c1cccc(=O)n1C2 (stereo not drawn) | -6% | nt | 7.9µM* | -33 | -3% | 0%
Cc1ccc(NS(=O)(=O)c2ccc3c(c2)CC(=O)N3)cc1F | 4% | 0% | 18% | -62* | 44% | 2%
CCc1cnc2c(c1SCC(=O)Nc1ccc(Cl)cc1)c(=O)n(C)c(=O)n2C | nt | 20%[46.1 µM] | nt | -9 | -5% | nt
COc1ccc(CNCCc2ccc(Cl)cc2)cc1OCc1ccccc1 | ? | ? | ? | nt | -21% | -3%
Nc1ccc2oc(-c3ccc4nc[nH]c4c3)nc2c1 | ? | 16µM* | ? | 86 | -19% | -30%
O=C(O)c1ccc(N/N=C/c2cccc(F)c2)cc1 | 10µM* | ? | 44% | 76 | -38% | -8%
CC[C@H]1CN2CCC1C[C@H]2[C@H](O)c1ccnc2ccc(OC)cc12 (stereo partly drawn) | nt | nt | 3% | -68* | -26% | nt
CCOCCCNC(=O)/C(C#N)=C/c1ccc([N+](=O)[O-])o1 | ? | ? | ? | -99* | 32µM* | -4%
CC(C)(CO)NCc1c(OCc2ccc(Cl)cc2)ccc2ccccc12 | ? | 2.5µM* | -23% | -16 | -10% | 1%
